# Source: PubChem BioAssay (National Center for Advancing Translational Sciences (NCATS))
# This excerpt belongs to a sample that is enriched for hits.
# DT40 TDP1 CPT: growth inhibition of DT40 Tdp1-/-;hTDP1 cells with camptothecin (screen for TDP1 inhibitors); actives 12% (n = 420,000); Potency, µM (top dose mostly 46.2 µM), for inactives: top-dose activity change, negative = growth inhibition, usual class: inhibitors; chicken DT40 Tdp1-/-;hTDP1 cells + 20 nM CPT, ATP luminescence, 48 h; also: potency is read from the fitted curve at half-maximal effect; nearly all actives have a fitted effect of over 55% in size
#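 Chicken DT40 Tdp1-/- cells complemented with human TDP1, 400 cells/well, exposed to compounds plus 20 nM camptothecin for at least 48 h at 37 C; viability read as ATP content by CellTiter-Glo luminescence.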
# IL-1B inflam inh: inflammasome signaling inhibition, IL-1 beta readout; THP-1 LPS/ATP IL-1B secretion, AlphaLISA, 16 h; hits give low values; activity change, % at 57.5 µM; actives 4.7% (n = 360,000); AID 743279; in the data active = activity change below about -50%; inconclusive = mostly about -30% to -49%
#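 Secreted IL-1B measured by AlphaLISA bead assay after 16 h compound exposure of THP-1 cells; compounds (final up to 57.5 uM) added 1 h before LPS (250 ng/mL) and ATP (1.25 mM) stimulation; lower signal means less secretion.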
# TDP1 cell noCPT: qHTS for Inhibitors of human tyrosyl-DNA phosphodiesterase 1 (TDP1): qHTS in cells in absence of CPT; AID 686978, 2013; DT40 Tdp1-/- hTDP1 cells, no CPT, ATP luminescence, 48 h; actives 15% (n = 420,000); Potency, µM (top dose mostly 46.2 µM), for inactives: at the top dose activity change, negative = growth inhibition, most hits filed as inhibitors; also: potency is read from the fitted curve at half-maximal effect; nearly all actives have a fitted effect of over 55% in size
#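 Seeded 400 DT40-hTDP1 cells/well (vehicle DMSO, no 20 nM CPT); pinned compounds; ≥48 hr at 37 °C; CellTiter-Glo luminescence as viability measure.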
# ALOX12 inh: inhibitors of human 12S-lipoxygenase ALOX12; actives 1.1% (n = 580,000); purified 12hLO, xylenol orange hydroperoxide absorbance; AID 1671190; P18054; Potency, µM (highest dose often 108 µM), for inactives: at the top dose activity change, negative = inhibition, most hits filed as inhibitors; also: potency is read from the fitted curve at half-maximal effect
# Target sequence (P18054 whole entry, looked up): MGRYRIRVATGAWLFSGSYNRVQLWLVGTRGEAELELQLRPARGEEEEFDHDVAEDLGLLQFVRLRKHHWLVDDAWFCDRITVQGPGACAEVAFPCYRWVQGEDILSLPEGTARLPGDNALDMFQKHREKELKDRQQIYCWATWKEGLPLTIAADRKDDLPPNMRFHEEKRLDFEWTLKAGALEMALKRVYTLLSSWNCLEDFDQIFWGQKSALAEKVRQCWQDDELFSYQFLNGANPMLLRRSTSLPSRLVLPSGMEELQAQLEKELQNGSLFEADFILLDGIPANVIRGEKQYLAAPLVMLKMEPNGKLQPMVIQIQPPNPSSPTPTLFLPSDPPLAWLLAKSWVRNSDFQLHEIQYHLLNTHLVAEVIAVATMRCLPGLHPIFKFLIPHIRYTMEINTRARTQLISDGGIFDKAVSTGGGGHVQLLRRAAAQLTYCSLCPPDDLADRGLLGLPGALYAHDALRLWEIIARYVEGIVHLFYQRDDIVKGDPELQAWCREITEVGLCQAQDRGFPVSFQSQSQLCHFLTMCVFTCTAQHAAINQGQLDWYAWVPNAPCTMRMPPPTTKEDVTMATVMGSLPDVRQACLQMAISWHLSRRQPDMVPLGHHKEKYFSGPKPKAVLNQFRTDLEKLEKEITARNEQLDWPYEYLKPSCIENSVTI
#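 Purified human 12hLO at 150 nM in 25 mM Hepes, 0.01% Triton X-100, pH 7.0, preincubated 15 min at room temperature with compound. Reaction started with 40 uM arachidonic acid, 30 min at room temperature. Hydroperoxide measured by Fe-xylenol orange, 573/405 nm absorbance ratio.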
# HT1080-NT tox: kills 2HG-producing HT-1080-NT fibrosarcoma cells | HT-1080-NT fibrosarcoma viability, CellTiter-Glo ATP luminescence, 48 h | Potency, µM (doses to about 46.1 µM), without a hit: at the highest dose activity, negative = less viability, most hits filed as cytotoxic | actives 1.6% (n = 360,000);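 also: NT is the 2HG producing partner of a matched IDH1 knockdown line; potency is read from the fitted curve at half-maximal effect; 0% = DMSO-treated cells and -100% = media-only wells without cells; nearly all actives have a fitted effect of over 55% in size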
#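 Luminescent CellTiter-Glo readout after 48 hours of compound exposure at 37 degrees C defined viability of HT-1080-NT cells. Activity was normalized to DMSO wells and cell-free media wells; concentration-response curves were fitted and assigned curve classes.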
# HT1080 IDH1KD tx: kills HT-1080 cells with IDH1 knockdown; Potency, µM (titrated, usually from 46.1 µM), for inactives: top-dose activity, negative = toxicity, actives largely listed as cytotoxic; actives 2% (n = 360,000); AID 686971; HT-1080 IDH1 knockdown viability, ATP luminescence, 48 h;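 also: potency is read from the fitted curve at half-maximal effect; 0% = DMSO wells and -100% = cell-free medium wells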
#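 Luminescent ATP read-out (CellTiter-Glo, 10 min at room temperature) after 48 h compound exposure at 37 °C gave viability of IDH1-knockdown HT-1080 cells. Activity was normalised to DMSO and cell-free wells, then fitted as concentration-response curves.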
# Numbers without * were called inactive; ? = inconclusive; / = no result shown; ! = a repeat was not active; [ ] = another dose, or the depositor's remark. Unless noted, calls follow the shape of the dose curve; as a rule, active = well fitted curve in the direction sought with a large enough effect; inconclusive = small, poorly fitted or top-dose-only effect, or another doubt; inactive = no such curve, though single readings can be large; an effect the other way counts as inactive or inconclusive. Unless noted, % is scaled to controls: 0 for no effect and ±100 for the full control effect.
SMILES,DT40 TDP1 CPT,IL-1B inflam inh,TDP1 cell noCPT,ALOX12 inh,HT1080-NT tox,HT1080 IDH1KD tx
CN(C(=S)NC(=O)C12CC3CC(CC(C3)C1)C2)c1ccc(O)cc1,5.8µM*,38,4.6µM*,?,-8%,-15%
COCCOC(=O)c1c(C)n(C)c2ccc(OC(=O)c3ccccc3OC)cc12,-24%,-11,16µM*,20%,-2%,2%
CC(OC(=O)C1CCC1)C(=O)c1c[nH]c2ccccc12 (configuration not stated),/,/,/,29%,/,/
Oc1ccccc1C1SC(c2ccccc2O)SC(c2ccccc2O)S1 (configuration not stated),?,-89*,?,?,15µM*,?
CC(C)(C)NC(=O)COc1ccc(CNc2ncn[nH]2)cc1,5%,-2,-21%,4%,25%,?
COc1ccccc1N(C)S(=O)(=O)c1ccc(C(=O)N(C)Cc2ccc(Cl)s2)cc1,23µM*,?,15µM*,-11%,-9%,-12%
CCc1ccccc1NC(=O)N1CC(C)Sc2ccccc21 (configuration not stated),21µM*,/,?,-4%,/,/
COc1cnc(-c2ccccn2)nc1Sc1ccc(C)cc1,5.2µM*,27,3.3µM*,-15%,?,?
COc1ccc2sc(-c3ccc(N(C)C)cc3)c(C#Cc3cncn3C)c2c1,5.8µM*,-6,5.8µM*,-3%,26µM*,26µM*
Cc1ccc(S(=O)(=O)CC(O)COc2ccc(F)cc2Cl)c(C)c1 (configuration not stated),-9%,-145*,-14%,0%,1%,-10%
Fc1ccc(CNc2nc(-c3ccccc3)cc(C(F)(F)F)n2)cc1,21µM*,/,?,-16%,/,/
O=C(NCCCN1CCOCC1)c1csc(Nc2ccccc2Cl)n1,/,/,/,9%,/,/
CCC(=O)N1CCCC(C(=O)N(C)Cc2cccc(C(F)(F)F)c2)C1 (configuration not stated),/,/,/,9%,/,/
Cc1cc(C)c(S(=O)(=O)NCCc2csc3nc(-c4ccc(Cl)cc4)nn23)c(C)c1,?,/,18µM*,?,/,/
COc1ccccc1/C=C\C(=O)O,-7%,/,-5%,/,/,/
CCSc1oc(-c2ccc(C)cc2)nc1S(=O)(=O)c1ccccc1,/,/,/,32µM*,/,/
CCCOc1ccc(-c2csc(N)n2)cc1[N+](=O)[O-],15µM*,-28,10µM*,-23%,1%,11%
O=C(CN1CCCCC1)Nc1nc(-c2ccccc2)cs1,9%,-26,?,/,0%,6%
COc1ccc(C(C(=O)Nc2ccc3c(c2)OCCO3)n2c(=O)c(-c3ccco3)nc3ccccc32)cc1 (configuration not stated),12µM*,24,21µM*,?,?,13µM*
Cc1ccccc1C(=O)N1CCC(c2n[nH]c(=O)n2-c2ccccc2)CC1,/,/,/,19%,/,/
O=C(O)C1C2C=CC(C2)C1C(=O)NCc1ccc(Cl)c(Cl)c1 (configuration not stated),15µM*,26,-4%,-5%,-1%,-2%
CCCc1ccc2oc(C(=O)NCCc3nncn3CC)c(C)c2c1,/,/,/,41%,/,/
CC1=C(C(=O)N(C(C)C)C(C)C)CC(CC(=O)NCCCCc2ccccc2)C(=O)N1Cc1ccc(F)cc1 (configuration not stated),?,-56*,?,-21%,?,?
OC(COc1cccc2ccccc12)CN1CCCC1 (configuration not stated),2%,-9,-5%,35%,-2%,-17%
CCOc1ccc2nc(N(Cc3cccnc3)C(=O)c3ccc4c(c3)OCCO4)sc2c1,?,/,21µM*,-12%,/,/
SMILES,DT40 TDP1 CPT,IL-1B inflam inh,TDP1 cell noCPT,ALOX12 inh,HT1080-NT tox,HT1080 IDH1KD tx
COc1ccc(S(=O)(=O)N2CCCC(C(=O)NCCC3=CCCCC3)C2)cc1 (configuration not stated),-7%,-1,?,164%,0%,-13%
O=C(Nc1ccc(-n2cccn2)c(F)c1)C1CCCN1C(=O)c1ccco1 (configuration not stated),/,/,/,16%,/,/
CC(CNC(=O)CCn1c(=O)c2cccn2c2ccc(F)cc21)c1ccccc1 (configuration not stated),13µM*!,0,?,?,0%,3%
Cc1nn(-c2ccccc2)c(C)c1/C=N/n1c(-c2ccncc2)n[nH]c1=S,-3%,0,-19%,?,-8%,-18%
O=C1C=CC(=Nc2cccc3c2C(=O)c2ccccc2-3)O1,-82%,-93*,?,/,0%,-53%
CN1C(=O)C2(CCN(C(=O)CCN3CCCCCC3=O)CC2)c2ccccc21,/,/,/,12%,/,/
Cc1ccc(Nc2c(-c3ccc(C)o3)nc3ccccn23)cc1,?,/,13µM*,/,-13%,-16%
COc1ccc(-c2onc(C)c2-c2ccc(C(=O)OC(C)C)o2)c(O)c1,21µM*,?,16µM*,?,5%,3%
CCOc1ccccc1NC(=O)c1cnc(N2CCOCC2)c2ccccc12,21µM*,/,18µM*,-38%,/,/
COCCNc1nc(N)c([N+](=O)[O-])c(NC2CCCCC2)n1,?,94,4%,-21%,1%,-22%
Cc1ccc2c(C(=O)N3CCN(C4CCCCC4)CC3)cc(NC(=O)C(C)C)cc2n1,/,/,/,50%,/,/
